Measured values: PubChem BioAssay AID1159580 (chemical genetic matrix, 2015)
Values joined by “and” are separate entries in the source; they are usually repeats but may differ in a detail not shown here. Equal values may be shown once. The campaign covered roughly 5,500 compounds. About 2,000 (36%) were called active. Inconclusive results (about 18%) are left out. Some of the results follow. Unmarked numbers belong to inactive results. No stated cut-off is given here; in the data, active means normalized growth mostly below about 0.91 (no sharp cut-off); inconclusive means no clear call, values can overlap the other calls; inactive means mostly above about 0.92.

Assay: chemical genetic growth profiling, strain panel (AID 1159580);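 further: tested at 20 µM; growth read once vehicle control cultures reached saturation at 30 °C; 1 = growth at the plate median or of vehicle wells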
Settings: S. cerevisiae deletion strains, growth OD

O=c1[nH]c2ccccc2n1C1CCN(CCCC(c2ccc(F)cc2)c2ccc(F)cc2)CC1
normalized growth (locus YAL013W, strain DEP1, stronger effect = lower value): 1.01 and 0.995
normalized growth (locus YAL021C, strain ccr4, stronger effect = lower value): 0.839 (active)
normalized growth (locus YAL026C, strain drs2, stronger effect = lower value): 0.948
normalized growth (locus YAL030W, strain snc1, stronger effect = lower value): 0.963
normalized growth (locus YAL040C, strain CLN3, stronger effect = lower value): 1.03
normalized growth (locus YBL061C, strain skt5, stronger effect = lower value): 0.967
normalized growth (locus YBR009C, strain hhf1, stronger effect = lower value): 0.875 (active)
normalized growth (locus YBR021W, strain FUR4, stronger effect = lower value): 0.969
normalized growth (locus YBR023C, strain chs3, stronger effect = lower value): 0.918
normalized growth (locus YBR171W, strain sec66, stronger effect = lower value): 1.03
normalized growth (locus YBR229C, strain ROT2, stronger effect = lower value): 0.948
normalized growth (locus YBR231C, strain swc5, stronger effect = lower value): 0.92
normalized growth (locus YBR279W, strain paf1, stronger effect = lower value): 0.953
normalized growth (locus YCL011C, strain gbp2, stronger effect = lower value): 0.93
normalized growth (locus YCL016C, strain dcc1, stronger effect = lower value): 0.95
normalized growth (locus YCL029C, strain bik1, stronger effect = lower value): 0.986
normalized growth (locus YCL061C, strain MRC1 (second series), stronger effect = lower value): 1.01
normalized growth (locus YCL061C, strain MRC1, stronger effect = lower value): 0.95
normalized growth (locus YCL069W, strain vba3, stronger effect = lower value): 1
normalized growth (locus YCR088W, strain abp1, stronger effect = lower value): 1
normalized growth (locus YDL005C, strain med2, stronger effect = lower value): 1.01
normalized growth (locus YDL035C, strain GPR1, stronger effect = lower value): 0.968
normalized growth (locus YDL040C, strain nat1, stronger effect = lower value): 1.01
normalized growth (locus YDL074C, strain BRE1, stronger effect = lower value): 0.904
normalized growth (locus YDL101C, strain DUN1, stronger effect = lower value): 0.978
normalized growth (locus YDL134C, strain PPH21, stronger effect = lower value): 0.972
normalized growth (locus YDL185W, strain tfp1, stronger effect = lower value): 0.997
normalized growth (locus YDL192W, strain arf1, stronger effect = lower value): 1
normalized growth (locus YDR001C, strain nth1, stronger effect = lower value): 1.02
normalized growth (locus YDR069C, strain doa4, stronger effect = lower value): 0.854 (active)
normalized growth (locus YDR101C, strain arx1, stronger effect = lower value): 1
normalized growth (locus YDR137W, strain rgp1, stronger effect = lower value): 1.26 [resistant] (active)
normalized growth (locus YDR150W, strain NUM1, stronger effect = lower value): 0.973
normalized growth (locus YDR159W, strain sac3, stronger effect = lower value): 0.92
normalized growth (locus YDR162C, strain NBP2, stronger effect = lower value): 0.975
normalized growth (locus YDR195W, strain ref2): 1.05
normalized growth (locus YDR297W, strain sur2, stronger effect = lower value): 0.959
normalized growth (locus YDR318W, strain mcm21, stronger effect = lower value): 0.975
normalized growth (locus YDR334W, strain swr1, stronger effect = lower value): 1.01
normalized growth (locus YDR335W, strain msn5, stronger effect = lower value): 0.959
normalized growth (locus YDR363W, strain ESC2, stronger effect = lower value): 0.989
normalized growth (locus YDR388W, stronger effect = lower value): 0.838 (active)
normalized growth (locus YDR392W, strain spt3, stronger effect = lower value): 0.646 (active)
normalized growth (locus YDR502C, strain sam2, stronger effect = lower value): 0.986
normalized growth (locus YEL003W, strain gim4, stronger effect = lower value): 0.944
normalized growth (locus YEL037C, strain rad23, stronger effect = lower value): 0.936
normalized growth (locus YEL061C, strain CIN8 (second series), stronger effect = lower value): 1.01
normalized growth (locus YEL061C, strain CIN8, stronger effect = lower value): 0.989
normalized growth (locus YER015W, strain faa2, stronger effect = lower value): 0.953
normalized growth (locus YER016W, strain bim1, stronger effect = lower value): 0.961
normalized growth (locus YER110C, stronger effect = lower value): 0.993
normalized growth (locus YER111C, strain swi4, stronger effect = lower value): 1.02
normalized growth (locus YER155C, strain BEM2 (second series), stronger effect = lower value): 0.707 (active)
normalized growth (locus YER155C, strain BEM2, stronger effect = lower value): 1.02
normalized growth (locus YER167W, strain BCK2, stronger effect = lower value): 0.99
normalized growth (locus YFR010W, strain ubp6, stronger effect = lower value): 0.878 (active)
normalized growth (locus YGL078C, strain dbp3, stronger effect = lower value): 0.994
normalized growth (locus YGL086W, strain mad1, stronger effect = lower value): 0.986
normalized growth (locus YGL167C, strain pmr1, stronger effect = lower value): 1.01
normalized growth (locus YGL173C, strain kem1, stronger effect = lower value): 0.936
normalized growth (locus YGL227W, strain vid30, stronger effect = lower value): 1.03
normalized growth (locus YGL240W, strain doc1, stronger effect = lower value): 0.916
normalized growth (locus YGL248W, strain PDE1, stronger effect = lower value): 0.979
normalized growth (locus YGL253W, strain hxk2, stronger effect = lower value): 0.938
normalized growth (locus YGR078C, strain PAC10, stronger effect = lower value): 0.967
normalized growth (locus YGR135W, strain pre9, stronger effect = lower value): 0.926
normalized growth (locus YGR229C, strain SMI1, stronger effect = lower value): 0.949
normalized growth (locus YGR252W, strain gcn5, stronger effect = lower value): 0.782
normalized growth (locus YHR013C, strain ard1, stronger effect = lower value): 1.02
normalized growth (locus YHR027C, strain rpn1, stronger effect = lower value): 0.927
normalized growth (locus YHR030C, strain SLT2, stronger effect = lower value): 0.995 and 0.973
normalized growth (locus YHR079C, strain IRE1 (second series), stronger effect = lower value): 0.994
normalized growth (locus YHR079C, strain IRE1, stronger effect = lower value): 0.942
normalized growth (locus YHR094C, strain hxt1, stronger effect = lower value): 0.995
normalized growth (locus YHR129C, strain ARP1, stronger effect = lower value): 0.987
normalized growth (locus YHR142W, strain chs7, stronger effect = lower value): 0.915
normalized growth (locus YHR200W, strain rpn10, stronger effect = lower value): 0.988
normalized growth (locus YIL066C, strain RNR3, stronger effect = lower value): 0.968
normalized growth (locus YIL073C, strain SPO22, stronger effect = lower value): 1.72 [resistant] (active)
normalized growth (locus YIL125W, strain kgd1, stronger effect = lower value): 0.995
normalized growth (locus YIR030C, strain dcg1, stronger effect = lower value): 1
normalized growth (locus YJL092W, strain hpr5, stronger effect = lower value): 0.936
normalized growth (locus YJL095W, strain BCK1 (second series), stronger effect = lower value): 0.973
normalized growth (locus YJL095W, strain BCK1, stronger effect = lower value): 1.01 and 0.96
normalized growth (locus YJL115W, strain asf1, stronger effect = lower value): 1.02
normalized growth (locus YJL129C, strain trk1, stronger effect = lower value): 0.885
normalized growth (locus YJL134W, strain LCB3, stronger effect = lower value): 0.993
normalized growth (locus YJL154C, strain vps35, stronger effect = lower value): 1.01
normalized growth (locus YJL164C, strain tpk1, stronger effect = lower value): 0.937
normalized growth (locus YJL166W, strain qcr8, stronger effect = lower value): 0.947
normalized growth (locus YJL168C, strain set2, stronger effect = lower value): 0.997
normalized growth (locus YJL187C, strain SWE1 (second series), stronger effect = lower value): 0.97
normalized growth (locus YJR043C, strain POL32, stronger effect = lower value): 0.996
normalized growth (locus YJR066W, strain TOR1, stronger effect = lower value): 0.93
